# Pol III holo inh: DNA polymerase III holoenzyme inhibition | reconstituted DNA polymerase III holoenzyme replication, biochemical | Potency, µM (top dose mostly 57.1 µM), for inactives: top-dose activity change, negative = inhibition | hit rate 0.25% among 71,000 | AID 603; note: potency is the fitted concentration of half-maximal effect; % is set by controls: 0 for no effect and ±100 for the full control effect
#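 Reconstituted *E. coli* holoenzyme (0.35 nM Pol III, 1 nM beta, 154 nM SSB, 2 nM primase) was preincubated with compound for 15 min at RT. Synthesis on 1.4 nM ssM13Gori ran 35 min, then was stopped with PicoGreen/EDTA and read as dsDNA fluorescence.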
# BRCT PPI green: BRCA1 BRCT-phosphoprotein interaction inhibition. P38398. BRCA1 BRCT-phosphopeptide binding, green fluorescence polarization. Potency, µM (highest dose often 76.9 µM), inactives show top-dose activity change, negative = inhibition, usual class: inhibitors. hit rate 0.05% among 75,000. AID 875;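 note: potency is the fitted concentration of half-maximal effect; plate controls were peptide without protein for full effect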
#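 Compounds were incubated for 12 min at room temperature with a complex of 100 nM fluorescein-tagged pBACH1 decapeptide and 250 nM His-tagged BRCT protein. Buffer was phosphate pH 7.3 with EDTA, DTT and Tween 20. Disruption of binding lowers the polarization signal.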
# TsaE inh: inhibitors of E. coli YjeE (TsaE). P0AF67. purified YjeE enzyme, qHTS inhibition assay. Potency, µM. hit rate 0.05% among 71,000. AID 605
#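 Fluorescence polarization of a BODIPY Texas Red–ADP probe (2 uM) bound to purified YjeE (10 uM) was read after 15 min room-temperature incubation with compounds. Loss of polarization marks inhibitors; ADP serves as titrated control.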
# BRCT inh red: BRCT-phosphoprotein interaction inhibition (red fluorophore). P38398. BRCT-phosphopeptide binding, red fluorescence polarization. Potency, µM (series often up to 76.9 µM), without a hit: top-dose activity change, negative = inhibition, hits mostly inhibitors. hit rate 0.03% among 75,000; note: % is set by controls: 0 for no effect and ±100 for the full control effect
#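 Fluorescence polarization: 100 nM His-tagged BRCA1 BRCT with 100 nM TAMRA-labelled phospho-BACH1 decapeptide, phosphate buffer pH 7.3 with 150 mM NaCl, DTT, 0.01% Tween 20; 12 min RT. Binding inhibition seen as FP decrease.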
# Hsp90 Hop PPI: changes Hsp90-Hop TPR2A binding signal, up or down. AlphaScreen TPR2A-His6 binding biotin-Hsp90 C-terminal peptide. Potency, µM (highest dose often 57 µM), inactives show top-dose activity change, negative = inhibition. hit rate 0.44% among 71,000; active = well fitted curve in either direction with a large enough effect; inconclusive = small, poorly fitted or top-dose-only effect, or another doubt; note: potency is the fitted concentration of half-maximal effect; % is set by controls: 0 for no effect and ±100 for the full control effect
# Tau fil binding: tau filament binding | Potency, µM (top dose mostly 57.1 µM), for inactives: at the top dose activity change, negative = inhibition | AID 596 | hit rate 2% among 71,000 | recombinant tau filaments, thioflavin S fluorescence, 15 h; filaments grown with octadecylsulfate alongside compound | P10636;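 note: potency is the fitted concentration of half-maximal effect; % is set by controls: 0 for no effect and ±100 for the full control effect; actives lower thioflavin S fluorescence by blocking filaments or displacing dye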
# Target sequence (P10636 whole entry, looked up): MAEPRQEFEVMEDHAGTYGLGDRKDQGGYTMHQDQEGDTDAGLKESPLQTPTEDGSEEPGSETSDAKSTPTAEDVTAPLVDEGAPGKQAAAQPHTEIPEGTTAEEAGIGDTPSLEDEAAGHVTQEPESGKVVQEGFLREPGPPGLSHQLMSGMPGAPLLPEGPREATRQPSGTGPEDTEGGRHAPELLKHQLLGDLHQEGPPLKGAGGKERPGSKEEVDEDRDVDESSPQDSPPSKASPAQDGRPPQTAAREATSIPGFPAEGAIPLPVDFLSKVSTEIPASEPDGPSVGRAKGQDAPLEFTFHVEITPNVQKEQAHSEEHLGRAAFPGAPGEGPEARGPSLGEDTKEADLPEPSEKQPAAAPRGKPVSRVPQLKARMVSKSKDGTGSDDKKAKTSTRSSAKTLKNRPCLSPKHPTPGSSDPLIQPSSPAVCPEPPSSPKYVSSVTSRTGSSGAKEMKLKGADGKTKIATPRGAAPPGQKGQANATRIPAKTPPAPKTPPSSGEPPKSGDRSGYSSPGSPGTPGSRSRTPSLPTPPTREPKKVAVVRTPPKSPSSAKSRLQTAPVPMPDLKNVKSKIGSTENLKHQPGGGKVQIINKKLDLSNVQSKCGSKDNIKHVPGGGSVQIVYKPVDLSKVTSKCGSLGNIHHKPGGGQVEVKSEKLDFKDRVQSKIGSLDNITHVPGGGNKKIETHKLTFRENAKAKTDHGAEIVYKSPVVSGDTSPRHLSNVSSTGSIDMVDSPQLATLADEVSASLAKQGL
#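 Read-out: ThS fluorescence, 450 nm excitation/510 nm emission; lower signal marks blocked filament formation or displaced dye. Tau at 1 uM with 30 uM ODS, 10 uM ThS, 5 mM DTT, 100 mM NaCl, 10 mM HEPES pH 7.4; 15 h, 37 C.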
# Numbers without * were called inactive; i = inactive; ? = inconclusive; nt = no result shown; ! = a repeat was not active; [ ] = remark or other dose. Shown are actives, neighbours in structure and some others; about 2.3% of the full set was active somewhere. Unless noted, calls come from the whole dose curve; as a rule, active = well fitted curve in the direction sought with a large enough effect; inconclusive = small, poorly fitted or top-dose-only effect, or another doubt; inactive = no such curve, though single readings can be large; an effect the other way counts as inactive or inconclusive.
SMILES,Pol III holo inh,BRCT PPI green,TsaE inh,BRCT inh red,Hsp90 Hop PPI,Tau fil binding
O=C(Oc1ccc(S(=O)(=O)F)cc1F)c1ccccc1Cl,-8%[11.4 µM],-3%[15.4 µM],i,0%[15.4 µM],-6%[11 µM],10%[11.4 µM]
COC(=O)[C@@H]1c2cc3c(c(O)c2[C@@H](O)C[C@]1(C)O)C(=O)c1c(O)cc2c(c1C3=O)O[C@H]1O[C@@]2(C)[C@@H](O)[C@H](N(C)C)[C@H]1O,-8%[11.4 µM],1%[15.4 µM],i,-2%[15.4 µM],-6%[11 µM],-18%[11.4 µM]
Nc1ccc2ccccc2c1,-10%,1%,i,0%,1%,2%
CN1CCC(n2nccc2N)CC1,56%,-1%,i,1%,0%,-8%
COc1ccc2c(c1O)-c1cccc3c1[C@H](C2)N(C)CC3,3%,1%,i,-1%,-4%,-10%
CCC(=Nc1ccc(OC)cc1OC)c1c(O)n(C2CCCCC2)c(=O)[nH]c1=O,3%,2%,i,0%,-17%,10µM*
Nc1ccc(Cl)cc1N,-1%,8%,i,-4%,-5%,2.5µM*
CC1=NN=C(c2ccc(N)cc2)c2cc3c(cc2C1)OCO3,-1%,1%,i,0%,?,32µM*!
COc1cc2c(cc1O)C[C@H]1c3c(cc(OC)c(O)c3-2)CCN1C,-10%,-6%,i,-7%,-11%,40µM*
Oc1cccc2cccnc12,-13%[11.4 µM],0%[15.4 µM],i,2%[15.4 µM],10µM*!,9%[11.4 µM]
Nc1ccnn1C1CCNCC1,-5%,-1%,i,1%,7%,25µM*
CN1C[C@@H](CS(=O)(=O)N(C)C)C[C@H]2c3cccc4c3c(cn4C)C[C@@H]21,-4%,-3%,i,-2%,-5%,10%
CCCCc1ccc(C(=O)O)nc1,1%,0%,i,0%,2.5µM*,?
C1C[C@@H]2CN(CCCN3CCOCC3)[C@@H](C1)O2,-4%[11.4 µM],1%[15.4 µM],i,0%[15.4 µM],-4%[11 µM],9%[11.4 µM]
C[C@@]12CC[C@H](O)C[C@@H]1CC[C@H]1[C@H]2C[C@@H](O)[C@]2(C)[C@@H](C3=CC(=O)OC3)CC[C@@]12O,1%,nt,i,nt,?,-10%
CC(C)[C@@]1(NC(=O)[C@@H]2C=C3c4cccc5[nH]cc(c45)C[C@@H]3N(C)C2)O[C@]2(O)[C@H]3CCCN3C(=O)[C@H](Cc3ccccc3)N2C1=O,0%,nt,i,nt,-28%,434%
C[n+]1c2cc(N)ccc2cc2ccc(N)cc21,nt,1.3µM*,nt,-8%,nt,nt
c1ccc(Nc2ccc(Nc3ccccc3)cc2)cc1,-5%,0%,i,-1%,?,13µM*
COc1cc2c(cc1O)CC1c3c(cc(O)c(OC)c3-2)CCN1C (stereo not drawn),nt,-4%,nt,-2%,nt,nt
O=C(O)/C=C\c1ccc[c]([Sb](=[O])([OH])[OH])c1,0.2µM*,-22%[15.4 µM],i,31%[15.4 µM],-8%[11 µM],5%[11.4 µM]
CCCCCCCCc1ccc(O)cc1,-6%,-1%,i,-3%,2%,-3%
Nc1cc(Cl)ccc1Cl,3%,-2%,i,2%,-1%,-1%
CC[C@H]1[C@@H]2C[C@@H]3[C@@H]4N(C)c5ccccc5[C@@]45C[C@@H]([C@H]2[C@@H]5O)N3[C@@H]1O,-8%,nt,i,nt,-1%,?
CCC(=NC1CCN(Cc2ccccc2)CC1)c1c(O)[nH]c(=O)[nH]c1=O,1%,-1%,i,-2%,-1%,-4%
CN(C(=O)Oc1cccc2cccnc12)c1ccccc1,nt,-2%,nt,0%,nt,nt
SMILES,Pol III holo inh,BRCT PPI green,TsaE inh,BRCT inh red,Hsp90 Hop PPI,Tau fil binding
COc1ccc(N2CCN(CCCN)CC2)cc1,-4%,-1%,i,-2%,-27%,20µM*
O=c1[nH]oc2c1CCNC2,-5%,-3%,i,0%,-1%,32µM*!
Nc1ncnc2c1ncn2[C@@H]1O[C@@H](COP(=O)(O)CP(=O)(O)OP(=O)(O)O)[C@H](O)[C@@H]1O,-3%,-4%,i,-3%,-8%,8%
N=C(N)SCc1ccc(Cl)c2ccccc12 (tested in a mixture with another compound),-7%[11.4 µM],1%[15.4 µM],i,0%[15.4 µM],0%[11 µM],2%[11.4 µM]
c1ccc2c(c1)Sc1ccccc1N2C[C@H]1CN2CCC1CC2,-9%[11.4 µM],-1%[15.4 µM],i,1%[15.4 µM],1%[11 µM],1.6µM*
CC(=O)O[C@H]1CC[C@H]2[C@@H]3CCC4=C[C@@H](C5SCCS5)[C@H](OC(C)=O)C[C@]4(C)[C@H]3CC[C@@]12C,-8%[11.4 µM],-3%[15.4 µM],i,1%[15.4 µM],?,-3%[11.4 µM]
Cc1c([C@@H](C)[C@H]2NC[C@H](C)C[C@@H]2O)ccc2c1C[C@@H]1[C@H]2CC=C2C[C@@H](O)CC[C@@]21C,-5%[11.4 µM],-3%[15.4 µM],i,2%[15.4 µM],-5%[11 µM],-1%[11.4 µM]
COc1ccc2c3c1O[C@@H]1C(=O)CC[C@@]4(O)[C@@H](C2)N(CC2CC2)CC[C@]314,-4%,-3%,i,-2%,-4%,4%
CC[N+](CC)(CCCNC1=CC(=O)C(NCCC[N+](CC)(CC)Cc2ccccc2)=CC1=O)Cc1ccccc1,-5%,-1%,i,0%,-5%,32µM*
CC(=O)OC1=CC2=CC[C@H]3[C@H]4CCC(=O)[C@@]4(C)CC(=O)[C@]3(S)[C@]2(C)CC1,-14%[11.4 µM],0%[15.4 µM],i,2%[15.4 µM],-6%[11 µM],4%[11.4 µM]
CCOC(=O)c1ccc(NC(=O)c2c(O)[nH]c(=O)[nH]c2=O)cc1,i,13µM*,i,-2%,-4%,i
COc1cccc2c1C(=O)c1c(O)c3c(c(O)c1C2=O)C[C@](O)(/C(C)=N\O)C[C@@H]3O[C@H]1C[C@H](N)[C@@H](O)[C@H](C)O1,1µM*,5%[15.4 µM],i,?,-5%[11 µM],1.6µM*
Cc1ccc(O)cc1,5%,-1%[3.08 µM],i,5%,-11%,-3%
CN(N=O)c1cc(O)ccc1O,3.2µM*,?,100µM*,32µM*,?,?
[Cd+2].[Cl-].[Cl-],0.063µM*,-3%,?,0%,-10%,5%
COc1ccc2c(c[n+](C)c3c4cc5c(cc4ccc23)OCO5)c1OC,-5%,-3%,i,-2%,-12%,32µM*
CN1C[C@H](C(=O)N[C@@]2(C)O[C@@]3(O)[C@H]4CCCN4C(=O)[C@@H](Cc4ccccc4)N3C2=O)C=C2c3cccc4[nH]cc(c34)C[C@@H]21,-5%[11.4 µM],2%[15.4 µM],i,-3%[15.4 µM],-12%[11 µM],189%[11.4 µM]
CCOC(=O)C1CCN(/C=C2/C(=O)NC(=O)N(Cc3ccco3)C2=O)CC1,7.9µM*,-2%,i,-1%,-14%,-10%
COC(=O)c1c(C)ccc2c(O)c3c(cc12)C(=O)c1c2c(cc(O)c1C3=O)[C@@]1(C)O[C@@](C)(O2)[C@@H](O)[C@H](N(C)C)[C@H]1O,-10%[11.4 µM],2%[15.4 µM],i,-2%[15.4 µM],-8%[11 µM],4µM*

# High-throughput results from PubChem.
